PubChem BioAssay (NCI)
The panel holds about 83,000 compounds, 20% with a hit somewhere; the sample as a whole holds those more often.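 The test compound was applied at a single concentration to cells in 96-well plates for 48 hours, and percent growth was recorded.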 Active and inactive are the calls of the source. Rule for the calls: active = growth percent below 10; inactive = the rest.

Legend:
Assay in all cases: NCI-60 one-dose screen, 48 h (100 = growth as untreated, 0 = no growth, -100 = all killed)
Details in all cases: 10 µM unless noted
HCT-15 colon = test system: HCT-15 colon
HT29 colon = test system: HT29 colon
SNB-75 CNS = test system: SNB-75 CNS
SNB-19 CNS = test system: SNB-19 CNS
U251 CNS = test system: U251 CNS
PC-3 prostate = test system: PC-3 prostate
SK-MEL-5 melanoma = test system: SK-MEL-5 melanoma
UACC-62 melanoma = test system: UACC-62 melanoma
LOX IMVI melanoma = test system: LOX IMVI melanoma

Structure (SMILES) | growth (HCT-15 colon) | growth (HT29 colon) | growth (SNB-75 CNS) | growth (SNB-19 CNS) | growth (U251 CNS) | growth (PC-3 prostate) | growth (SK-MEL-5 melanoma) | growth (UACC-62 melanoma) | growth (LOX IMVI melanoma)
CN1CCN(Cc2ccc(NC(=O)c3cccc(C#Cc4cnc(N)c5ncccc45)c3F)cc2C(F)(F)F)CC1 | -57.2% (active) | -55.5% (active) | 53.9% (inactive) | 96.4% (inactive) | -88.2% (active) | 30.7% (inactive) | 44.1% (inactive) | 55.5% (inactive) | -88.8% (active)
COC(=O)CNS(=O)(=O)c1ccc2c(c1)Cc1cc(S(=O)(=O)NCC(=O)OC)ccc1-2 | 102% (inactive) | 112% (inactive) | 91.6% (inactive) | 100% (inactive) | 100% (inactive) | 92.9% (inactive) | 98.2% (inactive) | 93.3% (inactive) | 97% (inactive)
COc1ccc(-c2cn(-c3cccc(C(=O)/C=C/c4ccc(O)c(OC)c4)c3)c(=O)[nH]2)cc1 | 8.88% (active) | -21.6% (active) | 1.36% (active) | 67.4% (inactive) | 4.66% (active) | 20.2% (inactive) | 22.7% (inactive) | 40.8% (inactive) | -13.9% (active)
CCC(C)C1NC(=O)c2nc(oc2-c2ccccc2)-c2csc(n2)-c2csc(n2)-c2nc(oc2C)-c2coc(n2)CNC(=O)C(C(C)CC)NC1=O (stereo unspecified) | -77.7% (active) | -81.6% (active) | -86.3% (active) | -61.3% (active) | -83.4% (active) | -85.6% (active) | -91.3% (active) | -70.5% (active) | -72.4% (active)
F | 57.4% [6.87 mM] (inactive) | 1.64% [6.87 mM] (active) | 11.4% [6.87 mM] (inactive) | 41.2% [6.87 mM] (inactive) | 17% [6.87 mM] (inactive) | 33% [6.87 mM] (inactive) | -66.1% [6.87 mM] (active) | -74.4% [6.87 mM] (active) | 1.06% [6.87 mM] (active)
CN(C)c1ccc(/C=C(\C#N)c2nc3ccccc3n2C)cc1 | 28.5% (inactive) | 13.7% (inactive) | 7.56% (active) | 68.6% (inactive) | 30.3% (inactive) | 35.7% (inactive) | 14.5% (inactive) | 35% (inactive) | 
Nc1ccc(N(O)/C=C2\C=CC=CC2=O)cc1N | 87% (inactive) | 172% (inactive) | 104% (inactive) | 102% (inactive) | 94.1% (inactive) | 69.6% (inactive) | 76.3% (inactive) | 66.1% (inactive) | 48.8% (inactive)
COc1cccc(CC(C)=C(c2ccc(OCCCN(C)C)cc2)c2ccc(OCCCN(C)C)cc2)c1 | -78.4% (active) | -81.5% (active) | -94.9% (active) | -72.1% (active) | -94.8% (active) | -89.4% (active) | -95.3% (active) | -84.7% (active) | -79.6% (active)
CC(C)c1[nH]ncc1-c1nc2ccc3[nH]ncc3c2c2c1CCCC2 | 37.5% (inactive) | 35% (inactive) | -3.19% (active) | 40.4% (inactive) | 37.7% (inactive) | 44.2% (inactive) | 45.2% (inactive) | 34.1% (inactive) | 23.6% (inactive)
CCN(CC)CCCC(C)Nc1cnc(C(=O)Nc2cccc3ccc(OC)nc23)cn1 (stereo unspecified) | -25.6% (active) | -47.2% (active) | 75.9% (inactive) | 94.9% (inactive) | 56.1% (inactive) | 69.5% (inactive) | 5.4% (active) | -57.8% (active) | -89.9% (active)
COc1ccc(NC(=O)c2ccc(C(F)(F)F)nc2Nc2ccc(Cl)cc2C)cc1Cl | 22.4% (inactive) | 26.6% (inactive) | 35% (inactive) | 30% (inactive) | 20.3% (inactive) | 10.2% (inactive) | 28.2% (inactive) | 15.3% (inactive) | 13.4% (inactive)
COc1c(-c2cc(-c3ccc(C)o3)[nH]c(=O)n2)c(O)cc2occc12 | 32.6% (inactive) | 96% (inactive) | 50% (inactive) | 65.9% (inactive) | 63.5% (inactive) | 69.4% (inactive) | 76.8% (inactive) | 48.1% (inactive) | 58.2% (inactive)
Cc1c(-c2ccc(-c3ccccc3F)cc2)nc2ccc(F)cc2c1C(=O)O | 29% (inactive) | 28.3% (inactive) | 60.9% (inactive) | 41% (inactive) | 31.9% (inactive) | 33.2% (inactive) | 40.4% (inactive) | 39.5% (inactive) | 9.11% (active)
